A short description of assay [1]: inhibitors of TNFa-induced NFkB p65 translocation, primary screen, imaging, HUVEC, MLSMR starter and 10KST1 sets (AID 438;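 active = inhibition above 20% together with a positive visual image hit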;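 note: compound added about 3h40 before a 20 min TNFalpha stimulation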;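 for inhibition: signal is the nuclear over cytoplasmic p65 intensity ratio per well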). To be noted: HUVEC TNFa-induced p65 nuclear translocation; cell count: measured here: nuclei count (cytotoxicity indicator), at 2.08 µM; inhibition: at 2 µM, stronger effect = higher value, 0% TNFa-plus-vehicle, 100% no-TNFa wells.
Assay [2] in a line: inhibitors of mutant huntingtin aggregation, primary screen, imaging, exon1htt(103Q)mCFP cells, high-content imaging (AID 483;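 active = visual image review flags a hit and inhibition of aggregation exceeds 20%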;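 note: compound exposure lasted 3 days before fixation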;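 for nuclei count: percent of the per-plate median nuclei count of sample wells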). To be noted: exon1htt(103Q)mCFP cell line, aggregate imaging, at 2 µM; inhibition of aggregation: stronger effect = higher value; nuclei count: measured here: cell count, toxicity.
A short description of assay [3]: inhibitors of E-selectin induction by TNFa, primary screen, imaging, HUVEC, immunofluorescence, MLSMR starter and 10KST1 sets (AID 487;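 active = visually confirmed hit in the image check and inhibition above 20%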;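 for inhibition: signal is fraction of cell area covered by stained E-selectin grains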;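 for nuclei count: 100% = median nuclei count of all wells on the same plate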). The settings on record: HUVEC TNFalpha-induced E-selectin immunofluorescence imaging, at 2 µM; inhibition: stronger effect = higher value; nuclei count: measured here: cell number, toxicity.
Assay [4] addresses Voltage-gated potassium channel subunit beta-2 (Rattus norvegicus) (UniProt P62483). In words: KvBeta enzyme negative modulators, primary screen, biochemical, NADPH fluorescence (AID 622;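 active = fluorescence slope higher than the sample average by over 3 SD, cut at about -0.22 in these data, passing the limit was not always enough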;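 note: slope of raw intensity against log time taken from 70 to 1610 s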). The settings on record: recombinant KvBeta, 4-cyanobenzaldehyde reduction, at 10 µM, stronger effect = higher value.
Assay [5] has the same target. In words: KvBeta positive modulators, primary screen, biochemical, NADPH fluorescence (AID 623;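 active = NADPH fluorescence slope more negative than the mean of all samples by about 3 SD, 99.7% confidence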;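 note: fluorescence intensity change per second fitted from 20 to 320 s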). The settings on record: Recombinant KvBeta, NADPH fluorescence decrease slope, 10 min; at 10 µM; stronger effect = lower value.
Assay [6] has as its target Alpha-2C adrenergic receptor (Homo sapiens) (UniProt P18825). Put plainly: modulators of alpha2C/GIRK thallium flux, primary screen, cell-based, HEK293 alpha2C/GIRK1/2 (AID 624;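 active = fluorescence slope after compound addition differing from the mean of all screened samples at 99.7% confidence, in either direction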;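 note: slope of fluorescence ratio to pre-addition baseline per second over 15 to 24 s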). To be noted: thallium flux BTC fluorescence, at 10 µM, actives lie on both sides.
A short description of assay [7]: inhibitors of Sendai virus-induced IRF3 signaling, primary screen, TLR/RLR signaling modifier project, cell-based, Sendai virus stimulus, luciferase, 10K MLSCN set (AID 602276;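 active = inhibition at or above 50% at 10 µM; inactive = inhibition below 50%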;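 note: firefly luciferase from ISG56 promoter only with Renilla not read in this screen; 0% = Sendai virus plus DMSO and 100% = medium plus DMSO without virus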). To be noted: HEK293 RL24 IRF3 luciferase reporter, at 10 µM, stronger effect = higher value. In general terms: A reporter such as luciferase makes a cellular process visible.
Assay [8] is described as follows: inhibitors of poly I:C-induced TLR3 signaling, primary screen, cell-based, poly I:C stimulus, luciferase, 10K MLSCN set (AID 602277). The settings on record: HEK293-TLR3 RL24 IRF3 luciferase reporter, at 10 µM, stronger effect = higher value.

The structures appear in SMILES notation. The source made the active and inactive calls.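 Rule for the calls, unless noted: active = inhibition of the reporter signal at or above 50%; inactive = inhibition below 50%.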

As usually defined, the inhibition is the change of the read-out against control, counted positive when it falls.

Alpha-2C adrenergic receptor (Homo sapiens), sequence (P18825 whole entry, looked up): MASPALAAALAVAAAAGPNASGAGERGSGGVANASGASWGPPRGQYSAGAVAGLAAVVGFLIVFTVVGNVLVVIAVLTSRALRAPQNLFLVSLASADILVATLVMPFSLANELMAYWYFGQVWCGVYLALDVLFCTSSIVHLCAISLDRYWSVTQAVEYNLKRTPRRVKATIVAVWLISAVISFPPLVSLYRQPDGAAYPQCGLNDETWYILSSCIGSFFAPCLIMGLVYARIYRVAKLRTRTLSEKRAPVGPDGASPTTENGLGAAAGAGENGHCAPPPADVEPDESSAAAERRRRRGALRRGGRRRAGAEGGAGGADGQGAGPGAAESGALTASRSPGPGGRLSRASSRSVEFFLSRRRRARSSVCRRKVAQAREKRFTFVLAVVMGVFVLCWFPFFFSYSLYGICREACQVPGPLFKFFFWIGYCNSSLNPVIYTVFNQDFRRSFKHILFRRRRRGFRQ
Voltage-gated potassium channel subunit beta-2 (Rattus norvegicus), sequence (P62483 whole entry, looked up): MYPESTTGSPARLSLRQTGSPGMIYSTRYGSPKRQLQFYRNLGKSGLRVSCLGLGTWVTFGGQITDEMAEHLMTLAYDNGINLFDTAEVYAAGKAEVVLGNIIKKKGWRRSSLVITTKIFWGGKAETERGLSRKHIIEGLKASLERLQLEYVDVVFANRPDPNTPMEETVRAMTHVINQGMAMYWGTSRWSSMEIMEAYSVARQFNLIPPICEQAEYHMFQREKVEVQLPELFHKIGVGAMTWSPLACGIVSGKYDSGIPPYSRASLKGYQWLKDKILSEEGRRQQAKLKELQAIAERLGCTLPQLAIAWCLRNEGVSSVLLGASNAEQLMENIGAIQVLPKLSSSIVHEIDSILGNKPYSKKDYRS

For the molecule `C=CCn1c(SCC(=O)NCCCC)nc2scc(-c3ccco3)c2c1=O`, the cell count in assay [1] is 650. The inhibition in assay [1] is -6.7% (inactive); in assay [3], -4.2% (inactive); in assay [7], 19.3% (inactive); in assay [8], 28.9% (inactive). Besides, the inhibition of aggregation in assay [2] was 2.2% (inactive). Further, the figures for the nuclei count in assay [2] and in assay [3] were 120% and 99.8%, respectively. For the same molecule, the fluorescence slope in assay [4] was -0.444 (inactive). Further, the NADPH fluorescence slope in assay [5] is -3.5e-05 (inactive). In assay [6], the slope is 0.00561 (inactive).
Take `CCCc1nnc2n1N=C(c1ccc(OC)c(OC)c1)CS2`: in assay [1], the cell count was found to be 321. In addition, the inhibition in assay [1] is -12.4% (inactive); in assay [3], 12.3% (inactive); in assay [7], 16.9% (inactive); in assay [8] it was 37.3% (inactive). The inhibition of aggregation in assay [2] was -0.1% (inactive). Besides, the nuclei count came out at 83.3% in assay [2] and 99.3% in assay [3]. The fluorescence slope in assay [4] was -0.584 (inactive). Besides, the NADPH fluorescence slope in assay [5] was -5.6e-05 (inactive). Moreover, the slope in assay [6] is 0.00347 (inactive).
`CCOC(=O)c1cnc(SCC)[nH]c1=O`: in assay [1], the cell count is 436. Further, the inhibition in assay [1] is -11.8% (inactive); in assay [3], -34.3% (inactive); in assay [7] it was 6.7% (inactive); in assay [8] it was 27% (inactive). The inhibition of aggregation in assay [2] was -0.2% (inactive). For the same molecule, the nuclei count in assay [2] came to 118%; in assay [3] it was 117%. Besides, the fluorescence slope in assay [4] was -0.351 (inactive). For the same molecule, the NADPH fluorescence slope in assay [5] is -2.9e-05 (inactive). Moreover, the slope in assay [6] is 0.00558 (inactive).
Consider `O=C(Nc1ncnc2sc3c(c12)CCC3)c1ccco1`, for which the cell count in assay [1] was found to be 289. Moreover, the inhibition in assay [1] is -1.6% (inactive); in assay [3] it was -12.5% (inactive); in assay [7] it was -7.87% (inactive); in assay [8], -0.691% (inactive). For the same molecule, the inhibition of aggregation in assay [2] was 0.8% (inactive). Also, the nuclei count stood at 75.8% in assay [2] and 118% in assay [3]. Besides, in assay [4], the fluorescence slope was -0.327 (inactive). The NADPH fluorescence slope in assay [5] is -4.2e-05 (inactive). The slope in assay [6] is 0.00564 (inactive).
With `Cc1cc(=O)n(-c2ccc3ccccc3n2)[nH]1`, the cell count in assay [1] amounted to 383. The inhibition in assay [1] was -0.7% (inactive); in assay [3], -37.6% (inactive); in assay [7], 17.4% (inactive); in assay [8], 9.22% (inactive). For the same molecule, the inhibition of aggregation in assay [2] is -7.3% (inactive). In addition, the nuclei count in assay [2] is 89.7%; in assay [3], 107%. Also, in assay [4], the fluorescence slope is -0.436 (inactive). The NADPH fluorescence slope in assay [5] is -5.1e-05 (inactive). Also, in assay [6], the slope was 0.00622 (inactive).
`Cc1nn(C)c(C)c1NC(=O)CSc1nc(Cc2ccccc2)nc2c1cnn2-c1ccccc1`: the cell count in assay [1] was determined as 360. Moreover, the inhibition in assay [1] was -0.5% (inactive); in assay [3] it was -127% (inactive); in assay [7] it was 12% (inactive); in assay [8], 3.8% (inactive). Besides, the inhibition of aggregation in assay [2] was -17.9% (inactive). For the same molecule, the nuclei count was 105% in assay [2] and 121% in assay [3]. Also, the fluorescence slope in assay [4] was -0.491 (inactive). Moreover, the NADPH fluorescence slope in assay [5] was -6.6e-05 (inactive). Besides, in assay [6], the slope is 0.00793 (inactive).
For `CCOC(=O)c1cn(CC)c2cc(N3CCOCC3)c(F)cc2c1=O`, the cell count in assay [1] is 249. In addition, the inhibition in assay [1] was -5.5% (inactive); in assay [3], -45.9% (inactive); in assay [7] it was 3.57% (inactive); in assay [8] it was 10.9% (inactive). In addition, the inhibition of aggregation in assay [2] is 4.6% (inactive). The nuclei count in assay [2] stood at 72.9%; in assay [3] it was 114%. The fluorescence slope in assay [4] is -0.592 (inactive). In addition, the NADPH fluorescence slope in assay [5] was -1e-05 (inactive). Further, the slope in assay [6] is 0.00553 (inactive).
On to `CCCSCCCNC(=O)Cn1cc2c(n1)CCC(C)C2` (stereo not drawn), for which the cell count in assay [1] came out at 652. For the same molecule, the inhibition in assay [1] is -3.3% (inactive); in assay [3], 21.4% (inactive); in assay [7] it was -8.61% (inactive); in assay [8], 10.5% (inactive). Also, the inhibition of aggregation in assay [2] is 3.5% (inactive). Besides, the nuclei count in assay [2] is 92%; in assay [3] it was 103%. In assay [4], the fluorescence slope is -0.615 (inactive). The NADPH fluorescence slope in assay [5] is -2.5e-05 (inactive). Further, the slope in assay [6] was 0.00719 (inactive).
On to `Cn1c(Cc2ccccc2)nnc1SCC(=O)c1ccc(Br)s1`, for which the cell count in assay [1] stood at 180. Besides, the inhibition was 0.4% (inactive) in assay [1], -8.9% (inactive) in assay [3], 6.15% (inactive) in assay [7] and 10.8% (inactive) in assay [8]. Besides, the inhibition of aggregation in assay [2] is 16.7% (inactive). In addition, the nuclei count in assay [2] was determined as 94.8%; in assay [3], 98.1%. Further, the fluorescence slope in assay [4] is -0.596 (inactive). Further, the NADPH fluorescence slope in assay [5] is -1.4e-05 (inactive). Further, in assay [6], the slope was 0.00563 (inactive).
As for `CC(C)(C)n1nnnc1CN1CCC(NC(=O)NC2CCCCC2)CC1`, the cell count in assay [1] was 345. In addition, the inhibition was -18.5% (inactive) in assay [1], -45.9% (inactive) in assay [3], 11% (inactive) in assay [7] and 18.5% (inactive) in assay [8]. Besides, in assay [2], the inhibition of aggregation is 10.8% (inactive). Also, the nuclei count in assay [2] came to 93%; in assay [3] it was 115%. Also, the fluorescence slope in assay [4] is -0.324 (inactive). For the same molecule, the NADPH fluorescence slope in assay [5] is 9.8e-06 (inactive). The slope in assay [6] was 0.00372 (inactive).
For the molecule `CC(C)CC(=O)Nc1ccccc1-c1nnn(CC(=O)N2CCOCC2)n1`, in assay [1], the cell count came out at 739. Also, the inhibition is -6.7% (inactive) in assay [1], 25.9% (inactive) in assay [3], 7.19% (inactive) in assay [7] and 13.9% (inactive) in assay [8]. For the same molecule, the inhibition of aggregation in assay [2] was 1.9% (inactive). For the same molecule, the nuclei count in assay [2] turned out to be 112%; in assay [3], 106%. Further, the fluorescence slope in assay [4] was -0.497 (inactive). The NADPH fluorescence slope in assay [5] is -6.6e-05 (inactive). For the same molecule, the slope in assay [6] was 0.00487 (inactive).
With `COc1ccc(CN(C2CCCC2)S(=O)(=O)c2ccc(-n3cnnn3)cc2)cc1OC`, the cell count in assay [1] is 527. Besides, the inhibition is -5.8% (inactive) in assay [1], -39.4% (inactive) in assay [3], 15.1% (inactive) in assay [7] and 18.9% (inactive) in assay [8]. Further, the inhibition of aggregation in assay [2] is -15% (inactive). Moreover, the nuclei count is 115% in assay [2] and 124% in assay [3]. Moreover, in assay [4], the fluorescence slope was -0.57 (inactive). Further, in assay [5], the NADPH fluorescence slope was -1.6e-05 (inactive). Besides, the slope in assay [6] was 0.00406 (inactive).
For the molecule `O=C(CSCc1ccccn1)Nc1ccccc1`, the cell count in assay [1] came to 312. The inhibition in assay [1] was -8% (inactive); in assay [3] it was 4.8% (inactive); in assay [7] it was -30.9% (inactive); in assay [8], -49% (inactive). Also, in assay [2], the inhibition of aggregation was 21.9% (inactive). Also, the nuclei count in assay [2] is 95.1%; in assay [3], 98.8%. Also, in assay [4], the fluorescence slope is -0.437 (inactive). Further, the NADPH fluorescence slope in assay [5] is -4.9e-05 (inactive). Besides, the slope in assay [6] was 0.00582 (inactive).
